In PubChem BioAssay AID504797 (The Scripps Research Institute Molecular Screening Center, 2011):
This is one part of the list. A number with no mark means an inactive call. Active and inactive are the calls of the source. Rule as the data show it: active = activation above about 19%; inactive = the rest. Residues, ends and D or L forms follow the SMILES beside them.

Molecular target: cAMP-dependent protein kinase type II-beta regulatory subunit (Homo sapiens) (UniProt P31323)
Assay: activators of PKA-R2B holoenzyme, confirmation, biochemical, fluorescence polarization, human (AID 504797)
Conditions: PKA-R2B complex, at 11.4 µM, active compounds read high

Sequence of cAMP-dependent protein kinase type II-beta regulatory subunit (Homo sapiens) (P31323 whole entry, looked up): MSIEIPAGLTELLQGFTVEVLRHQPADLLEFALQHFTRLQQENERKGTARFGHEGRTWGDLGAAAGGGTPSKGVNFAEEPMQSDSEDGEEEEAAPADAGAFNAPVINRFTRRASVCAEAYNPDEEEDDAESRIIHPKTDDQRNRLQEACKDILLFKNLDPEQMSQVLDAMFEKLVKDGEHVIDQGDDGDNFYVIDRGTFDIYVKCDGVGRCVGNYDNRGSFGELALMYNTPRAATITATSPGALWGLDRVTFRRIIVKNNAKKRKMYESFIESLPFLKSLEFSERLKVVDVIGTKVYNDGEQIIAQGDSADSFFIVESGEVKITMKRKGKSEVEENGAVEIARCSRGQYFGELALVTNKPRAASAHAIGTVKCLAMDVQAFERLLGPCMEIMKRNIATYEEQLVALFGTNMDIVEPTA

**Q.** With `COc1cccc(Nc2nnc(SCC(=O)N3CC(C)OC(C)C3)s2)c1` (stereo not drawn) as the compound, how does the activation read?
**A.** 1.96%

**Q.** For `COc1ccc(C/C(C)=N/NC(=O)c2ccncc2)cc1`, which activation is on record?
**A.** 0.21%

**Q.** Which activation does the source give for `COc1ccc(CC(NC(C)=O)C(=O)NC2CCN(C(=O)c3ccc(Cl)cc3)CC2)cc1` (stereo not drawn) here?
**A.** 2.1%

**Q.** For `N#Cc1ccccc1CN1C(=O)S/C(=C/c2cccn2-c2cccc(C(=O)O)c2)C1=O`, which activation is on record?
**A.** 19.4% (active)

**Q.** With `CC(C)(C)c1nnc(N/N=C/c2ccc(O)cc2)n(N)c1=O` as the compound, how does the activation read?
**A.** 3.54%

**Q.** `CCCC(=O)Nc1ncnc2c1ncn2[C@@H]1O[C@@H]2OP(=O)(O)OC[C@H]2[C@H]1OC(=O)CCC` was tested. Which activation did it give?
**A.** 36.6% (active)

**Q.** How did the activation turn out when `O=C(CCCN1C(=O)c2cccc3cccc(c23)C1=O)N1CCN(Cc2ccc3c(c2)OCO3)CC1` was run?
**A.** -2.59%

**Q.** `O=C(CNC(=O)c1ccccc1)NCC(=O)OCC(=O)c1ccccc1` (HELM PEPTIDE1{[O=C(c1ccccc1)[*:2]].G.G.[O=C(CO[*:1])c1ccccc1]}$$$$V2.0) was tested. Which activation did it give?
**A.** 3.61%

**Q.** For `O=S(=O)(NCCNS(=O)(=O)c1ccccc1)c1ccccc1`, which activation is on record?
**A.** 4.44%

**Q.** How did the activation turn out when `O=C(O)C1=C(C(=O)O)C2CCC1C2` was run?
**A.** -0.5%

**Q.** How did the activation turn out when `CC(C)(C)c1ccc(C(=O)N2CCC(C(=O)N3CCCCC3)CC2)cc1` was run?
**A.** -0.14%

**Q.** `COc1ccc([N+](=O)[O-])cc1C1NN=C(c2cccc3ccccc23)S1` (stereo not drawn) was tested. Which activation did it give?
**A.** 1.59%

**Q.** With `O=C(CN(C(=O)CCC(=O)Nc1nccs1)c1ccc(F)cc1)NCc1ccc2c(c1)OCO2` as the compound, how does the activation read?
**A.** 3.19%
